Compounds without any hit were thinned out: in the full panel of roughly 83,000, 20% have a hit.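 The test compound was applied at a single concentration to cells in 96-well plates for 48 hours, and percent growth was recorded.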 Calls of active or inactive are those of the source. The calls were made as follows: active = growth percent below 10; inactive = the rest.
Legend:
Assay in all cases: NCI-60 one-dose screen, 48 h (100 = growth as untreated, 0 = no growth, -100 = all killed)
Conditions in all cases: 10 µM unless noted
NCI-H23 lung = test system: NCI-H23 lung
NCI-H226 lung = test system: NCI-H226 lung
NCI-H322M lung = test system: NCI-H322M lung
HOP-62 NSCLC = test system: HOP-62 NSCLC
NCI-H460 lung = test system: NCI-H460 lung
HOP-92 NSCLC = test system: HOP-92 NSCLC
NCI-H522 lung = test system: NCI-H522 lung
A549/ATCC NSCLC = test system: A549/ATCC NSCLC
786-0 renal = test system: 786-0 renal
COLO 205 colon = test system: COLO 205 colon
DU-145 prostate = test system: DU-145 prostate
K-562 leukemia = test system: K-562 leukemia
MALME-3M melanoma = test system: MALME-3M melanoma
MDA-MB-231 breast = test system: MDA-MB-231 breast
RXF 393 renal = test system: RXF 393 renal
SF-268 CNS = test system: SF-268 CNS
SF-539 CNS = test system: SF-539 CNS
UACC-257 melanoma = test system: UACC-257 melanoma
M14 melanoma = test system: M14 melanoma

Measured: growth

COc1ccc(/C=C2\N=C(c3ccccc3)N(c3cc(OC)c(OC)cc3C(=O)N3N=C(C)CC3=O)C2=O)cc1
inactive: NCI-H23 lung 102% | NCI-H226 lung 90.1% | NCI-H322M lung 118% | HOP-62 NSCLC 97% | NCI-H460 lung 94.4% | HOP-92 NSCLC 78.2% | NCI-H522 lung 82.6% | A549/ATCC NSCLC 104% | 786-0 renal 98.9% | COLO 205 colon 112% | DU-145 prostate 95.2% | K-562 leukemia 81.5% | MALME-3M melanoma 126% | MDA-MB-231 breast 87.4% | RXF 393 renal 93.5% | SF-268 CNS 91.4% | SF-539 CNS 94.6% | UACC-257 melanoma 128% | M14 melanoma 97.9%

Nc1nc(N)c2nc3c(nc2n1)CCCCCCCCCC3
inactive: NCI-H23 lung 37.1% | NCI-H226 lung 102% | NCI-H322M lung 59.1% | HOP-62 NSCLC 58.1% | NCI-H460 lung 14.3% | HOP-92 NSCLC 79.7% | NCI-H522 lung 53.8% | A549/ATCC NSCLC 20.4% | 786-0 renal 31.9% | COLO 205 colon 54.1% | DU-145 prostate 53.6% | K-562 leukemia 29.1% | MALME-3M melanoma 79.1% | MDA-MB-231 breast 84.9% | RXF 393 renal 80% | SF-268 CNS 42.1% | SF-539 CNS 59.6% | UACC-257 melanoma 55.5%

C[N+](C)(CCCCCC[N+](C)(C)C1c2ccccc2-c2ccccc21)C1c2ccccc2-c2ccccc21
inactive: NCI-H23 lung 103% | NCI-H226 lung 108% | NCI-H322M lung 131% | HOP-62 NSCLC 113% | NCI-H460 lung 109% | HOP-92 NSCLC 117% | NCI-H522 lung 80.9% | A549/ATCC NSCLC 102% | 786-0 renal 112% | COLO 205 colon 106% | DU-145 prostate 118% | K-562 leukemia 99.5% | MALME-3M melanoma 104% | MDA-MB-231 breast 115% | RXF 393 renal 113% | SF-268 CNS 111% | SF-539 CNS 102% | UACC-257 melanoma 103% | M14 melanoma 106%

CC(C)=CCC/C(C)=C/CC/C(C)=C/CC/C(C)=C/CSC[C@H](NC(=O)CCCCCN1CCN(C)CC1)C(=O)NC1CCCCC1
active: NCI-H460 lung -7.73% | COLO 205 colon 8.86% | K-562 leukemia -27.2% | MDA-MB-231 breast -81.3%
inactive: NCI-H23 lung 73% | NCI-H226 lung 95.8% | NCI-H322M lung 89.8% | HOP-62 NSCLC 85.6% | HOP-92 NSCLC 76.4% | NCI-H522 lung 85% | A549/ATCC NSCLC 71.7% | 786-0 renal 83.7% | DU-145 prostate 64.3% | MALME-3M melanoma 71.2% | RXF 393 renal 75.1% | SF-268 CNS 84.8% | SF-539 CNS 85.7% | UACC-257 melanoma 105% | M14 melanoma 35.1%

Fc1ccc2nc(-c3cc(-c4ccc5c(c4)OCO5)n[nH]3)[nH]c2c1
inactive: NCI-H23 lung 64% | NCI-H226 lung 66.1% | NCI-H322M lung 64.9% | HOP-62 NSCLC 75.5% | NCI-H460 lung 40.9% | HOP-92 NSCLC 64.9% | NCI-H522 lung 33.7% | A549/ATCC NSCLC 60.1% | 786-0 renal 56.8% | COLO 205 colon 84.7% | DU-145 prostate 78.3% | K-562 leukemia 15.5% | MALME-3M melanoma 57.7% | MDA-MB-231 breast 67.6% | RXF 393 renal 63.1% | SF-268 CNS 77.5% | SF-539 CNS 56.3% | UACC-257 melanoma 84.9% | M14 melanoma 49.5%

O=c1c2sc3ncc(Br)cc3c2ncn1-c1cccc(Cl)c1
inactive: NCI-H23 lung 87.4% | NCI-H226 lung 87.3% | NCI-H322M lung 48.2% | HOP-62 NSCLC 60.3% | NCI-H460 lung 24.9% | HOP-92 NSCLC 72.7% | NCI-H522 lung 82.8% | A549/ATCC NSCLC 43% | 786-0 renal 89% | COLO 205 colon 86.3% | DU-145 prostate 53.3% | K-562 leukemia 81.9% | MALME-3M melanoma 52.5% | MDA-MB-231 breast 49.5% | RXF 393 renal 73.6% | SF-268 CNS 64.1% | SF-539 CNS 81.4% | UACC-257 melanoma 88.4% | M14 melanoma 76%

COc1ccc(-c2cc(/C=C/C(=O)c3ccc(N)cc3)[nH]n2)cc1
inactive: NCI-H23 lung 27.3% | NCI-H226 lung 24.5% | NCI-H322M lung 12.4% | HOP-62 NSCLC 15.4% | HOP-92 NSCLC 73.6% | A549/ATCC NSCLC 18.6% | 786-0 renal 17.8% | DU-145 prostate 11.9% | MALME-3M melanoma 54.3% | MDA-MB-231 breast 35.7% | RXF 393 renal 20% | SF-268 CNS 17% | UACC-257 melanoma 58.9%
active: NCI-H460 lung -50% | NCI-H522 lung -24.3% | COLO 205 colon 7.56% | K-562 leukemia -2.07% | SF-539 CNS 1.33%

COc1cc2[nH]c(C(=O)c3cc(OC)c(OC)c(OC)c3)c(N)c2cc1C#CCO
active: NCI-H460 lung 7.9% | NCI-H522 lung -6.03% | COLO 205 colon -35.8% | K-562 leukemia 7.65% | RXF 393 renal 1.88% | SF-539 CNS -35% | M14 melanoma 7.42%
inactive: NCI-H23 lung 35.7% | NCI-H226 lung 27.9% | NCI-H322M lung 43.6% | HOP-62 NSCLC 28.3% | HOP-92 NSCLC 21.6% | A549/ATCC NSCLC 33% | 786-0 renal 40.8% | DU-145 prostate 12.2% | MALME-3M melanoma 31.7% | MDA-MB-231 breast 39% | SF-268 CNS 32.5% | UACC-257 melanoma 71.2%

OCCNc1nc(Nc2ccc(Cl)c(Cl)c2)nc2ccccc12
active: COLO 205 colon -21.7% | K-562 leukemia 2.65% | MDA-MB-231 breast 5.57%
inactive: NCI-H23 lung 54.5% | NCI-H226 lung 61.7% | NCI-H322M lung 71% | HOP-62 NSCLC 49.1% | NCI-H460 lung 33.3% | HOP-92 NSCLC 27.4% | NCI-H522 lung 62% | A549/ATCC NSCLC 37% | 786-0 renal 62% | DU-145 prostate 70.9% | MALME-3M melanoma 31.1% | RXF 393 renal 16.8% | SF-268 CNS 48.6% | SF-539 CNS 75.1% | UACC-257 melanoma 57.9% | M14 melanoma 29.9%

O=C1c2ccccc2C(=Cc2ccccc2)c2ccccc21
inactive: NCI-H226 lung 38.7% | NCI-H322M lung 66.8% | HOP-62 NSCLC 21.3% | HOP-92 NSCLC 51.7% | A549/ATCC NSCLC 19.8% | MALME-3M melanoma 41.6% | SF-268 CNS 10.6% | UACC-257 melanoma 15.7%
active: NCI-H23 lung 2.92% | NCI-H460 lung -6.75% | NCI-H522 lung -25.4% | 786-0 renal -15.9% | COLO 205 colon -21.1% | DU-145 prostate -21.3% | K-562 leukemia 8.16% | MDA-MB-231 breast -20.7% | RXF 393 renal -1.26% | SF-539 CNS -26.2% | M14 melanoma -20.5%

COc1ccc2c(c1)C/C(=C\c1cc(-c3cc(OC)c(OC)c(OC)c3)n[nH]1)C2=O
inactive: NCI-H23 lung 90.2% | NCI-H226 lung 82.3% | NCI-H322M lung 93.9% | HOP-62 NSCLC 103% | NCI-H460 lung 106% | HOP-92 NSCLC 79.1% | NCI-H522 lung 60.6% | A549/ATCC NSCLC 92.9% | 786-0 renal 95.9% | COLO 205 colon 109% | DU-145 prostate 113% | K-562 leukemia 53.7% | MALME-3M melanoma 108% | MDA-MB-231 breast 78.9% | RXF 393 renal 94.9% | SF-268 CNS 100% | SF-539 CNS 89.5% | UACC-257 melanoma 97.3% | M14 melanoma 100%

COc1cc(-c2nc(-c3ccccc3)c(-c3ccccc3)[nH]2)cc(OC)c1O
inactive: NCI-H226 lung 48.9% | NCI-H322M lung 13% | HOP-92 NSCLC 38.2% | 786-0 renal 19.3%
active: NCI-H23 lung -31.9% | HOP-62 NSCLC -26.5% | NCI-H460 lung -37.5% | NCI-H522 lung -23% | A549/ATCC NSCLC -30.9% | COLO 205 colon -73.8% | DU-145 prostate -23.5% | K-562 leukemia 3.86% | MALME-3M melanoma -28.9% | MDA-MB-231 breast 0.0647% | RXF 393 renal -48.8% | SF-268 CNS 4.5% | SF-539 CNS 0.938% | UACC-257 melanoma 6.33% | M14 melanoma -18.8%

Cc1ccc(Nc2c(C(N)=O)cnc3ccc(S(=O)(=O)Nc4cc(C)on4)cc23)cc1
inactive: NCI-H23 lung 95.1% | NCI-H226 lung 95% | NCI-H322M lung 95.8% | HOP-62 NSCLC 89.8% | NCI-H460 lung 103% | HOP-92 NSCLC 84.1% | NCI-H522 lung 92.2% | A549/ATCC NSCLC 103% | 786-0 renal 106% | COLO 205 colon 101% | DU-145 prostate 109% | K-562 leukemia 117% | MALME-3M melanoma 108% | MDA-MB-231 breast 99.5% | RXF 393 renal 105% | SF-268 CNS 104% | SF-539 CNS 92.7% | UACC-257 melanoma 101% | M14 melanoma 100%

NS(=O)(=O)c1ccc(CCNC(=O)/C=C/c2ccc(Cl)cc2)cc1
inactive: NCI-H23 lung 107% | NCI-H226 lung 107% | NCI-H322M lung 107% | HOP-62 NSCLC 97.5% | NCI-H460 lung 98% | HOP-92 NSCLC 100% | NCI-H522 lung 89.8% | A549/ATCC NSCLC 95.9% | 786-0 renal 102% | COLO 205 colon 110% | DU-145 prostate 99.5% | K-562 leukemia 90.4% | MALME-3M melanoma 90.4% | MDA-MB-231 breast 98.4% | RXF 393 renal 122% | SF-268 CNS 95.6% | SF-539 CNS 101% | UACC-257 melanoma 104% | M14 melanoma 99.2%

COc1ccc2nc(-c3cc(-c4cc(OC)c(OC)c(OC)c4)n[nH]3)[nH]c2c1
inactive: NCI-H322M lung 31.1% | NCI-H460 lung 25.2% | HOP-92 NSCLC 22% | 786-0 renal 59.5% | DU-145 prostate 11.8% | MDA-MB-231 breast 36.2% | RXF 393 renal 45.8% | SF-268 CNS 10.7% | SF-539 CNS 34.4%
active: NCI-H23 lung 7.44% | NCI-H226 lung -48.9% | HOP-62 NSCLC -1.25% | NCI-H522 lung -15.1% | A549/ATCC NSCLC 6.33% | COLO 205 colon -20% | K-562 leukemia -10.7% | MALME-3M melanoma -40.4% | UACC-257 melanoma -13.4% | M14 melanoma 9.11%

From PubChem BioAssay (NCI)
